# According to article PMC12136788:
# Substitutions are numbered along the chain they refer to. Over roughly 5,800 sequences, “enrichment r” has its median near 0.54; the highest 2% begin near 16. Many of the other results were omitted from the sample, so the highest values are more common in it than they were.
# B1: ENSG00000087460:stop:overlap|stop_codon|ENSG00000087460|stop_codon|NA|stop_codon (ssRNA)
# RNA: GGGAGUUCUACAGUCCGACGAUCGAGGCGCCUUCGGCUCGGGCCAUGGCGCCCGGCGCCGGGGGCGCGAGGAGCGGCUCAUCUAGUCAGACCCCCCACCCCGCCACCGCCACCAGACACCACCAUCGCUGUGUAGUGUGCUGGCAACAGAGGAUUGAGCAUCA
# B2: chr1:45693489:45693605:+|CDS|ENSG00000159596|unk|FALSE|unique (ssRNA)
# RNA: GGGAGUUCUACAGUCCGACGAUCAAUCCCCUUCGUUGCUCCACCACUGGUCAUGCUGAUGACAAAAACUUAUAUUCCCAUAUUAGCUUUUACUCAGAUGGCUUAUGGAGCCAGUUUCCUAUCUUUCUUGGGUGGGAUCAGAUGCAACAGAGGAUUGAGCAUCA
# B3: chr1:17067390:17067767:-|3pUTR|ENSG00000117115|msi1|total|mutant (ssRNA)
# RNA: GGGAGUUCUACAGUCCGACGAUCCCCAACAUGCAAAGCCCACAUUUAAAGGCCAGCCUCUGCCCCUUCAGUGAUGCGCUCUUCCGAAAUGCCAGUCCACUAUAUUCAGAAAUCCGCAGGGCACAAAACUUCCAGCAAGUCACUCAACAGAGGAUUGAGCAUCA
# B4: chr10:32033860:32033975:-|CDS|ENSG00000170759|unk|total|mutant (ssRNA)
# RNA: GGGAGUUCUACAGUCCGACGAUCCACAGUGGAUAAAGAUAUUACUCUUACCAAUGAUAAACCAGCAACCGCAAUUGGAGUUACCGGAAAUUUUACUGAUGCUGAAAGAAGAAAGUGUGAAGAAGAAAUUGCUAAAUUAUACAACAACAGAGGAUUGAGCAUCA
# B5: chr5:171862525:171862626:-|3pUTR|ENSG00000072803|msi1|total|mutant (ssRNA)
# RNA: GGGAGUUCUACAGUCCGACGAUCGACAGUGCAUGGAAAGGACGUUGGCAUCCAAUUGGCACUCCUUCUCCCUUAUUCAAUAUCCGGUUUGAUUUGCCCUUCGCCAUUGUUUCCAAAGAUCAAGGAAUGUCAAUAACAUUUUAACAACAGAGGAUUGAGCAUCA
# B6: ENSG00000124766:be:win_751|CDS|ENSG00000124766|bound_else_gene|NA|bound_elsewhere_windowed (ssRNA)
# RNA: GGGAGUUCUACAGUCCGACGAUCGGCGCCGCCGCCGACCACCACUCGCUGUACAAGGCGCGGACUCCCAGCGCCUCGGCCUCCGCCUCCUCGGCAGCCUCGGCCUCCGCAGCGCUCGCGGCCCCGGGCAAGCACCUGGCGGAGCAACAGAGGAUUGAGCAUCA
# B7: chr18:35263486:35263657:-|CDS|ENSG00000186814|control|control|control (ssRNA)
# RNA: GGGAGUUCUACAGUCCGACGAUCGGAAAUGACAUCCACAGGAGCACUGAAGUCUCUGUCUCUGAAUAGCCCGGUGCAGCCCUUAGAGAACCAGUGCAAGACUGAGACUCAGGAGUCCCAGGCUUUCCAGGAGAGAGGUGAGAACAACAGAGGAUUGAGCAUCA
# B8: chr4:138169334:138169435:-|3pUTR|ENSG00000151012|msi1|FALSE|unique (ssRNA)
# RNA: GGGAGUUCUACAGUCCGACGAUCCCAUUUCACGCAGAAAAAAAGUCAGCCAGUAAUUAAGAAAAAAAGUGAUGGAGAUUAAGUAGUAUUUUGGCUUAUUUUUAGGACUCAUCAUGAGAAGACACAGUUCCUUUAAUCAGGAAACAACAGAGGAUUGAGCAUCA
# B9: chr4:138169334:138169435:-|3pUTR|ENSG00000151012|msi1|total|mutant (ssRNA)
# RNA: B8 RNA with U83C, A84C, U102C, A103C
# B10: chrX:155122998:155123099:+|3pUTR|ENSG00000185515|unk|FALSE|unique (ssRNA)
# RNA: GGGAGUUCUACAGUCCGACGAUCCUACAUACACACAAAUGAAUGCAUGUAAAAUCUGGUGAUACUGAAUAAAGUCUGUGGUCUAGAUAGCAGUAUAAUAUUAUUGUCAAUGUCUUGGAUGUGAAGUUGUGCUAUAGUUACAAACAACAGAGGAUUGAGCAUCA
# B11: chr13:79312715:79312816:-|3pUTR|ENSG00000139746|unk|total|mutant (ssRNA)
# RNA: GGGAGUUCUACAGUCCGACGAUCCCUUGUGAUUUAUUAUAAUGCCGCAGCAUACUUAUAAAAGUGGUCUGUGCUGAGUCAGACCGAGAGCCCAGCCCAUCCGAAACACAUCAUAAUUUAAGAAUAUGAUGCAGAAUGCCCUUACAACAGAGGAUUGAGCAUCA
# B12: chr13:79312715:79312816:-|3pUTR|ENSG00000139746|unk|FALSE|unique (ssRNA)
# RNA: B11 RNA with C44U, C45A, C83U, C84A, C100U, C101A
# B13: chr17:5489330:5489445:+|CDS|ENSG00000167842|unk|FALSE|unique (ssRNA)
# RNA: GGGAGUUCUACAGUCCGACGAUCACGUUGACUUUCUUUGAUGAGCUUCAUAAUGUUGGCAGAGAUCAUGGGACUAGUGAUUUUAGGGAGAGUUUAGUAUCCCUGGUUCAGAACUCCAGAAAACUACAGAACAUUAGAGACAAUCAACAGAGGAUUGAGCAUCA
# B14: chr5:97028609:97028710:+|3pUTR|ENSG00000113441|msi1|total|mutant (ssRNA)
# RNA: GGGAGUUCUACAGUCCGACGAUCUUGCAAAAGCCAAGGUAAAGCCAGGAUCGCUGCCAAGUUGUUUGCACUCUUUGGAGUUCCCGUCCGCUCAGGGCCUGACUGUAUUUUUCAUCCAUCUUUUCUGAAGUGUCUUUGGGCAGUCAACAGAGGAUUGAGCAUCA
# B15: chr15:34983303:34983404:-|CDS|ENSG00000198146|msi1|FALSE|unique (ssRNA)
# RNA: GGGAGUUCUACAGUCCGACGAUCGCUGAAAACAAUUUAAAAAUGCUAAAGAUUCAACAGUGUGUGGUAGCCAACAAACUACCUAGAAACAGGCCAUAUGUUUGCAAUAUUUGUUUUAAGCACUUUGAAACACCAUCAAAAUUACAACAGAGGAUUGAGCAUCA
# B16: ENSG00000160710:stop:overlap|stop_codon|ENSG00000160710|stop_codon|NA|stop_codon (ssRNA)
# RNA: GGGAGUUCUACAGUCCGACGAUCGCUAUGGGAACUGGAUUAGCAAACCCCAGGAGGAAAAGAACUUUUAUCUCUGCCCAGUAUAGUAUGCUCCAGUGACAGAUGGAUUAGGGUGUGUCAUACUAGGGUGUGAGAGAGGUAGGUCAACAGAGGAUUGAGCAUCA
# B17: chr5:128187618:128187661:+|3pUTR|ENSG00000064651|msi1_unk|FALSE|overlapping (ssRNA)
# RNA: GGGAGUUCUACAGUCCGACGAUCUCCUUUAUAAGUCAUUAAAAUAAUGUUUCAUCAAAUGGUUAAAUGGACCACUGGUUUCUUAGAGAAAUGUUUUUAGGCUUAAUUCAUUCAAUUGUCAAGUACACUUAGUCUUAAUACACUCAACAGAGGAUUGAGCAUCA
# B18: ENSG00000198589:be:win_9151|3pUTR|ENSG00000198589|bound_else_gene|NA|bound_elsewhere_windowed (ssRNA)
# RNA: GGGAGUUCUACAGUCCGACGAUCAUUGUGUGGUUAGCACAAGGAAUCUAAUUUAUAGCAAGUGUGAAAUAGUUACCAUUUUUUCCUGAUCUGUCAUCUUCAUAGCACAACAAAACGAAAUGAUGGAAAUGCUCUUGAGCUCACCAACAGAGGAUUGAGCAUCA
# B19: chr10:52765379:52768136:-|three_prime_utr|ENSG00000165471|control|control|control (ssRNA)
# RNA: GGGAGUUCUACAGUCCGACGAUCUUGUUCCUUUUGUGGGCAAUCACUAAAAAUGAUCACUAACAGCACCAACAAAGCAAUAAUAGUAGUAGUAGUAGUUAGCAGCAGCAGUAGUAGUCAUGCUAAUUAUAUAAUAUUUUUAAUCAACAGAGGAUUGAGCAUCA
# B20: chr6:149410404:149410522:+|3pUTR|ENSG00000055208|unk|FALSE|bound_elsewhere (ssRNA)
# RNA: GGGAGUUCUACAGUCCGACGAUCUUAUAUUUCUAUAUGUAUAGUGUAAUAGCCUUUUGUUAACUAAUUUUCUUUUUUCCUUUUAGUAAUUAAGCACGAUCAUGUCCCUUUUUAAGCCUUACCUGAGAGGAACAAUGCCUUAAACAACAGAGGAUUGAGCAUCA
# B21: ENSG00000198589:be:win_9201|3pUTR|ENSG00000198589|bound_else_gene|NA|bound_elsewhere_windowed (ssRNA)
# RNA: GGGAGUUCUACAGUCCGACGAUCACCAUUUUUUCCUGAUCUGUCAUCUUCAUAGCACAACAAAACGAAAUGAUGGAAAUGCUCUUGAGCUCACAACAUUUGUUUUUCUUUUAAAGUAAAUGCAAGUACCAAAGCUCACUACUGCAACAGAGGAUUGAGCAUCA
# B22: chr3:112140897:112141281:-|three_prime_utr|ENSG00000172139|control|control|control (ssRNA)
# RNA: GGGAGUUCUACAGUCCGACGAUCACUUUUUGCAAAAUUUCCUUGAUUUAAAAUAUUUGUUAUUUUAAAUAUACAAAACAUUUUAGAAAAUCUUAGAGUAAAUUUUAGUCUUAAAGCCAGAAAAUAAGUUUAUAGCCAUCUAGACAACAGAGGAUUGAGCAUCA
# B23: chr6:149410404:149410522:+|3pUTR|ENSG00000055208|unk|total|mutant (ssRNA)
# RNA: B20 RNA with U41C, A42C, U49C, A50C, U83C, A84C
# B24: chr2:15946816:15946917:+|3pUTR|ENSG00000134323|unk|FALSE|unique (ssRNA)
# RNA: GGGAGUUCUACAGUCCGACGAUCUAUAUGCCUUUUUCCUAGCCUGUUUCUUCCUGUUAAUGUAUUUGUUCAUGUUUGGUGCAUAGAACUGGGUAAAUGCAAAGUUCUGUGUUUAAUUUCUUCAAAAUGUAUAUAUUUAGUGCUCAACAGAGGAUUGAGCAUCA
# B25: ENSG00000198589:be:win_9101|3pUTR|ENSG00000198589|bound_else_gene|NA|bound_elsewhere_windowed (ssRNA)
# RNA: GGGAGUUCUACAGUCCGACGAUCUUCAAGCAUGUUUUAGACCUAGAAAAGUAUGGUUUGGGGGAGGCUAUUUUAUUGUGUGGUUAGCACAAGGAAUCUAAUUUAUAGCAAGUGUGAAAUAGUUACCAUUUUUUCCUGAUCUGUCAACAGAGGAUUGAGCAUCA
# B26: chr12:89590234:89590335:-|3pUTR|ENSG00000070961|msi1|FALSE|bound_elsewhere (ssRNA)
# RNA: GGGAGUUCUACAGUCCGACGAUCUUUGCCUACAAUUUACCUUGUUAAAUAUUGUAGAUAAAUUGCUAAUACUAAUAGCCAAAUAGAUAACACUAAUGCUUUGUUUAAAAAAACGAAAAAAACAAAACAAAACAAAAAAACAUGCAACAGAGGAUUGAGCAUCA
# Target: MSI1 full-length (mouse, UniProt Q61474 1-362)
# Test: nsRBNS (natural sequence RNA bind-n-seq); RBNS binding buffer (assumed for nsRBNS): 25 mM Tris pH 7.5, 150 mM KCl, 3 mM MgCl2, 0.01% Triton X-100, 500 ug/ml BSA, 20 U/ml SUPERase-In, 4 C; UNK is unkempt and MSI1 is Musashi-1; names of the RNAs are library labels; protein concentration not given here; high values mean tight binding
# Chain of MSI1 full-length (Q61474 whole entry): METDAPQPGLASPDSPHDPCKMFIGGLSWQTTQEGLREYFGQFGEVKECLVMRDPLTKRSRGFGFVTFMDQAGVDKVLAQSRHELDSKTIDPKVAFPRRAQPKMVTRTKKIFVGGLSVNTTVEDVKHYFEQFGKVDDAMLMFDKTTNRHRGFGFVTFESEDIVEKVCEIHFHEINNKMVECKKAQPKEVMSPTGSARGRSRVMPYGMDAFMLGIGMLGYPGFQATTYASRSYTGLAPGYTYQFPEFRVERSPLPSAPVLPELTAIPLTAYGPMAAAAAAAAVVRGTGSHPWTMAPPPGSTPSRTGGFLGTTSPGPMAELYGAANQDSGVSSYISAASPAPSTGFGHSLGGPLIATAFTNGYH
row,Binder,binding signal [enrichment R]
1,B1,0.204
2,B2,0.499
3,B3,0.72
4,B4,0.675
5,B5,0.579
6,B6,0.389
7,B7,0.496
8,B8,19.3
9,B9,0.883
10,B10,2.09
11,B11,1.96
12,B12,17.8
13,B13,1.88
14,B14,0.321
15,B15,0.421
16,B16,1.25
17,B17,15.5
18,B18,33.5
19,B19,83.7
20,B20,30.1
21,B21,0.392
22,B22,14.9
23,B23,11.2
24,B24,6.12
25,B25,7.83
26,B26,1.67
